# In the library only some 5.7% were active in any assay of this set; here they are far more common.
# AHR act: activators of human aryl hydrocarbon receptor. AHR-responsive luciferase reporter cells, luminescence. 2.5% of 320,000 active. activation, % at 5 µM. P35869. AID 2796; in the data active = activation above about 47%
# ssDAF12 agonist: activates DAF-12 receptor from parasite S. stercoralis. AID 652126. HEK293 ssDAF-12/GRIP1 lit1-tk-luc reporter, luminescence; % of 3 µM dafachronic acid response. 1% of 370,000 active. activation, % at 6.8 µM;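 active = activation above the mean over all tested compounds plus 3 SD, cut at about 0.9% in these data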
# DAX1 inh-1: DAX1 (NR0B1) inhibition, primary screen. HEK293T StAR-luciferase reporter, SF-1/DAX-1 repression relief. AID 652010. 1.1% of 370,000 active. inhibition, % at 6.8 µM;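 active = inhibition above the mean over all tested compounds plus 3 SD, cut at about 3.6% in these data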;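 note: higher inhibition means more luminescence from relief of DAX-1 repression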
# DAX1 inh-2: NR0B1 (DAX1) inhibition. HEK293 Gal4-DAX1 luciferase reporter, luminescence. P51843. 0.99% of 340,000 active. inhibition, % at 6.75 µM;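 active = inhibition above the mean over all tested compounds plus 3 SD, cut at about 4.2% in these data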;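 note: inhibition shows as a rise in luminescence from relieved DAX1 repression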
# Target sequence (P51843 207-470 limits assumed): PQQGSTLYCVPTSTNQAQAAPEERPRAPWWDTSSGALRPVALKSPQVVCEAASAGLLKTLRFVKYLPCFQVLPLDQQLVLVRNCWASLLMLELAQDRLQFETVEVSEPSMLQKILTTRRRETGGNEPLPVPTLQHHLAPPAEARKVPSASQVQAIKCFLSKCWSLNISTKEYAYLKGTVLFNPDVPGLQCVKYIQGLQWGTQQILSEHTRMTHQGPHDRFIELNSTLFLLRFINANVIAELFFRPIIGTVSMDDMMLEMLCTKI
# hgDAF12 agonist: activates the H. glycines DAF-12 receptor ligand-binding domain | HEK293 GAL4-hgDAF12 UAS-luciferase reporter, agonist luminescence; normalized to butyrate control | activation, % at 6.8 µM | 1.8% of 370,000 active;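 active = activation above a cutoff set at the mean of all screened compounds plus 3 SD, cut at about 10% in these data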
# hcDAF-12 act: activates DAF-12 receptor from parasite H. contortus. activation, % at 6.8 µM. HEK293 hcDAF-12 lit1-tk-luc reporter, luminescence; 0% DMSO, 100% Δ7-dafachronic acid. 1.4% of 370,000 active;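 active = activation above the mean of all tested compounds plus 3 SD, cut at about 5.5% in these data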
# DAX1 conf: NR0B1 (human) inhibition, confirmation; shares compounds with DAX1 inh-1; HEK293T StAR-promoter luciferase reporter, SF-1/DAX-1 repression; inhibition, % at 6.8 µM; 87% of 2,400 active; AID 652134;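 active = inhibition above the average of every tested compound plus 3 SD, cut at about 3.8% in these data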;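 note: active compounds raise luminescence by relieving repression of the StAR reporter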
# SF1 AF2mut Luc: nonselective inhibitor or artifact in SF-1 mutant DAX1 counter-screen | 78% of 2,400 active | inhibition, % at 6.8 µM | AID 652136 | shares compounds with DAX1 inh-1 | HEK293 StAR-luciferase, SF-1 AF2 mutant, luminescence;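 active = inhibition above the mean of all tested compounds plus 3 SD, cut at about 3% in these data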
# LXRb hcDAF ctr: counter-screen for hcDAF-12 agonists: agonists of human LXR-beta | shares compounds with hcDAF-12 act | HEK293 Gal4-LXR tk-luc reporter, luminescence, 24 h; normalized: DMSO 0%, positive control 100% | activation, % at 6.8 µM | 3,400 tested, under 10 active;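 active = mean percent activation of the reporter above a cutoff set as the average over tested compounds plus their standard deviation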
# hcDAF12 conf: confirmation of H. contortus DAF-12 agonists | shares compounds with hcDAF-12 act | HEK293 hcDAF-12 lit1-tk-luc reporter, luminescence; % of Δ7-dafachronic acid response | activation, % at 6.8 µM | 61% of 3,400 active;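 active = mean activation across triplicate tests above the threshold derived from the earlier primary screen, cut at about 5.5% in these data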
# hgDAF12 conf: confirmation of H. glycines DAF-12 agonists; shares compounds with hgDAF12 agonist; HEK293 GAL4-hgDAF12 luciferase reporter, agonist mode; percent of butyrate response; activation, % at 6.8 µM; 80% of 3,300 active;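 active = mean activation over triplicate wells above the hit cutoff derived from the earlier primary screen, cut at about 11% in these data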
# LXRb DAF12 ctr: LXR-beta agonism as DAF-12 counter-screen. HEK293 Gal4-LXR luciferase reporter, 24 h. shares compounds with hgDAF12 agonist. activation, % at 6.8 µM. 3,300 tested, under 10 active. AID 743051;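 active = mean activation of the triplicate above a set limit carried over from the primary screen, none filed active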
# Hits are given with their value; n = inactive; x = not tested or not shown; ! = not confirmed by another sample.
SMILES,AHR act,ssDAF12 agonist,DAX1 inh-1,DAX1 inh-2,hgDAF12 agonist,hcDAF-12 act,DAX1 conf,SF1 AF2mut Luc,LXRb hcDAF ctr,hcDAF12 conf,hgDAF12 conf,LXRb DAF12 ctr
CC(=O)N/N=C\c1cccc(OC/C=C/c2ccccc2)c1,x,n,10,n,14,n,8.9,5.2,x,x,16,n
CC(C)c1ccc2[nH]c(O)c(N=NC(=O)c3cccc(S(=O)(=O)Nc4ccccc4Cl)c3)c2c1,n,n,n,n,n,n,x,x,x,x,x,x
Cc1ccc(Cl)c(NC(=O)CN2CCNC(=O)C2)c1Cl,n,n,n,n,n,n,x,x,x,x,x,x
O=C(CSc1cc(Cl)ccc1Cl)NC1CCCc2ccccc21 (stereo not given),n,n,n,n,n,n,x,x,x,x,x,x
Nc1c2c(nc3sc4c(c13)CCCCC4)CCCCC2,n,n,5.0,n,16,5.8,8.7,3.5,x,x,16,n
C/C(=N\NC(=O)c1ccc2ccccc2c1)c1cccs1,x,n,9.8,n,13.5,n,7.5,5.0,x,x,20.6,n
COc1ccc(-c2nnc(SCC(C)C)o2)cc1,n,n,4.8,n,22.6,n,8.2,3.4,x,x,22.1,n
O=[N+]([O-])c1ccccc1OCc1nc(-c2cccs2)no1,n,n,8.5,n,14,n,11,6.2,x,x,14,n
Cc1ccc(S(=O)(=O)N2CCCCC2)cc1NC(=O)c1ccc2ccccc2n1,n,n,n,n,n,n,x,x,x,x,x,x
CC(C)(C)c1cc(C(F)(F)F)n2ncc(-c3ccccc3)c2n1,n,n,n,n,n,n,x,x,x,x,x,x
Cc1ccc2nc(SCC(=O)Nc3ncccn3)[nH]c2c1,n,n,n,n,n,n,x,x,x,x,x,x
CCOc1cccc(/C=C(/C#N)c2nc3ccccc3[nH]2)c1OCC(=O)O,n,n,n,n,n,n,x,x,x,x,x,x
Cc1ccc(S(C)(=O)=NC(=O)NC(=O)c2c(F)cccc2Cl)cc1 (stereo not given),n,n,n,n,n,n,x,x,x,x,x,x
OC(Cc1ccccc1Br)c1ncc(-c2cccc(C(F)(F)F)c2)[nH]1 (stereo not given),x,n,n,x,n,n,x,x,x,x,x,x
N#CC1=C(N)Oc2c(oc(CO)cc2=O)C1c1ccsc1 (stereo not given),n,n,n,n,n,n,x,x,x,x,x,x
c1ccc(N2CCN(c3nc4ccccc4n4cnnc34)CC2)cc1,n,n,n,n,n,n,x,x,x,x,x,x
O=C(CSC(=S)N1CCCC1)c1ccccc1,n,n,9.6,n,18,n,9.5,7.4,x,x,14,n
COc1cccc(-n2c(CN3CCN(c4cccc(C)c4)C(C)C3)nc3ccc([N+](=O)[O-])cc3c2=O)c1 (stereo not given),n,n,n,n,n,n,x,x,x,x,x,x
Cc1ccc2nc(/C=C/c3cccc(F)c3)ccc2c1,47.5,2.8,5.1,n,20.8,8.3,10.0,5.1,n,8.7,20.3,n
Cc1ccc(NC(=O)/C(Cl)=C/c2ccccc2)cc1C,n,1.0,7.0,n,20,9.7,20,8.2,n,8.4,21,n
Cc1ccc(C(=O)NNC(=O)CCCCC(=O)NNC(=O)c2ccc(C)cc2)cc1,n,n,n,n,n,n,x,x,x,x,x,x
N/C(=N\OC(=O)COc1ccc(Cl)cc1Cl)c1ccccn1,n,n,5.3,n,16,6.4,19,7.2,x,x,15,n
Cc1ccc(C(=O)C(C)OC(=O)c2ccccc2[N+](=O)[O-])cc1 (stereo not given),n,n,6.1,n,18,n,15,9.8,x,x,15,n
Cc1c(Cl)ccc2sc(NC(=O)c3ccco3)nc12,n,1.2,6.0,n,21,10,12,8.7,n,9.9,21,n
COc1cc(Cl)c(C)cc1NC(=O)COC(=O)c1cc[n+]([O-])cc1,n,n,n,n,n,n,x,x,x,x,x,x
SMILES,AHR act,ssDAF12 agonist,DAX1 inh-1,DAX1 inh-2,hgDAF12 agonist,hcDAF-12 act,DAX1 conf,SF1 AF2mut Luc,LXRb hcDAF ctr,hcDAF12 conf,hgDAF12 conf,LXRb DAF12 ctr
Fc1cccc(F)c1/C=C/c1ccc2ccccc2n1,48,2.7,5.7,n,20,23,16,8.4,n,23,x,x
Cc1cc(/C=N/NC(=O)c2cccs2)c(C)n1-c1ccccc1,n,n,n,n,n,n,x,x,x,x,x,x
CCc1ccc(NC(=O)c2cc(C)on2)cc1,n,n,5.8,n,13.3,7.8,10.6,4.9,n,6.8,12.6,n
CCc1ccc2cc3c(cc2n1)C(=O)c1ccccc1-3,x,3.6,9.5,x,21,17,11,6.4,n,16,23,n
Cc1ccc(CSCC(=O)Nc2ccc3c(c2)OCO3)cc1,n,n,n,n,n,n,x,x,x,x,x,x
O=S(=O)(NC1CCCCC1)c1ccc(Cl)s1,n,n,n,n,n,n,x,x,x,x,x,x
C/C(=N\NC(=O)c1cccs1)c1ccc(C(=O)O)s1,x,n,8.0,n,14.9,7.0,n,n,n,n,n,n
COc1cccc(NC(=O)Nc2ccc3c(c2)nc(C)n3C)c1,n,n,4.7,n,20,5.7,12,7.8,x,x,15,n
CCCCNc1c(-c2ccc(SC(C)CC)cc2)nc2ccccn12 (stereo not given),n,2.6!,5.3!,n,11,6.7!,6.3,3.4,n,n,16,n
COc1ccc(Br)cc1/C=N/NC(=O)CN1CCN(Cc2ccccc2)CC1,n,n,n,n,n,n,x,x,x,x,x,x
COc1ccc(N2CCN(C(=O)C3(C)CC3(Cl)Cl)CC2)cc1 (stereo not given),n,n,n,n,n,n,x,x,x,x,x,x
C=CCN(c1ccc(F)cc1)S(=O)(=O)c1cc(C(=O)OCC(=O)N(C)C2CCS(=O)(=O)C2)ccc1Cl (stereo not given),n,n,n,n,n,n,x,x,x,x,x,x
CN(C)c1ccc(C=C(C#N)C(=O)c2ccccc2)cc1Br,x,n,n,x,n,n,x,x,x,x,x,x
CC(C)(C)c1ccc(/C=N/NC(=O)c2ccccn2)cc1,n,n,12,n,13,7.2,14,6.2,n,9.5,x,x
Cn1c(C(=O)N2CCN(c3ccccc3)CC2)cc2cc(Cl)ccc21,n,n,n,n,n,n,x,x,x,x,x,x
CCOC(=O)CSc1nc2ccc(C)cc2cc1C#N,n,n,5.6,n,14.3,8.9,13.1,10.0,n,n,20.1,n
CN(/N=C/c1ccc(O)cc1O)c1nc(-c2ccccc2)cc(-c2ccccc2)n1,n,n,n,n,n,n,x,x,x,x,x,x

# Compound activity: PubChem BioAssay, The Scripps Research Institute Molecular Screening Center
